Columns and labels:
Assay in all cases: log2 ratio of Biotin-Ahx-Ub-VS probe labelling (fragment/DMSO); higher = less target engagement (more negative = stronger competition), active = hit call of the paper (q ≤ 0.05, log2 ratio ≤ -1)
Conditions in all cases: compound concentration: 200 uM; treatment time: 3 h
USP42 = molecular target: T1, USP42 (UniProt Q9H9J4)
T1 sequence (whole entry): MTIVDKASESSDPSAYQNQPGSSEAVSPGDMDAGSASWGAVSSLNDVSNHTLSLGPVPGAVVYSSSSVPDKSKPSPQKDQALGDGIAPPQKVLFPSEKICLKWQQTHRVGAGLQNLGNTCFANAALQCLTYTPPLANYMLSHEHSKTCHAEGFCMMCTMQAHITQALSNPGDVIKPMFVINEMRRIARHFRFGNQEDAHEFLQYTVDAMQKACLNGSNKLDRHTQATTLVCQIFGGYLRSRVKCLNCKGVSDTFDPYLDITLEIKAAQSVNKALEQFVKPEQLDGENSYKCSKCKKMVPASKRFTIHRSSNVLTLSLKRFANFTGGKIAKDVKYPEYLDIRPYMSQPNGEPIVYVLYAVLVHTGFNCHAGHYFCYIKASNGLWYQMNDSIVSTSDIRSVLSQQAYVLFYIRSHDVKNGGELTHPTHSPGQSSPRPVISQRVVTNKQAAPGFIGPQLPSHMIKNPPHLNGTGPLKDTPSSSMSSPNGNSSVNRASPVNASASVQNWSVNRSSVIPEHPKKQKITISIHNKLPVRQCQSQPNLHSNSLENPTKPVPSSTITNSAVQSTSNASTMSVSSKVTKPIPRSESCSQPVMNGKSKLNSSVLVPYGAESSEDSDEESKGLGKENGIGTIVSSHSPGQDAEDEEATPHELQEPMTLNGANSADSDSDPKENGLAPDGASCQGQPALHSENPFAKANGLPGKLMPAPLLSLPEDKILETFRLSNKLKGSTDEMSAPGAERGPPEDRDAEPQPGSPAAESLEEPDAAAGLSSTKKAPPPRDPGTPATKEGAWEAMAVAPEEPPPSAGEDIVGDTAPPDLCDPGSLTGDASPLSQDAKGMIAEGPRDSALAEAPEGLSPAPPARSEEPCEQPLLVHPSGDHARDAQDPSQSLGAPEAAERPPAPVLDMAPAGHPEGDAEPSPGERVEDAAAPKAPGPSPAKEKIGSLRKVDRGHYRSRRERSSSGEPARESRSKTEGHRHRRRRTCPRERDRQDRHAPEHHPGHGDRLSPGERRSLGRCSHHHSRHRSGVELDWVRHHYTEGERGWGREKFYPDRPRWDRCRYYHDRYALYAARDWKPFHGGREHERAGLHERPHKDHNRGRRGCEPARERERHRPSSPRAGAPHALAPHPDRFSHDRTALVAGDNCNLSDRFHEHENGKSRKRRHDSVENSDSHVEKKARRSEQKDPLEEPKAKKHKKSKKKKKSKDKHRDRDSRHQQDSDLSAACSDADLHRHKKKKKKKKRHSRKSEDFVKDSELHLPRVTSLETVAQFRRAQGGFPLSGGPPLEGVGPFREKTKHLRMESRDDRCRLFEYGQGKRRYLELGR
Method in brief: (§1)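 Labelling with Biotin-Ahx-Ub-VS (0.5 µM final, 1 h) followed a 3 h triplicate treatment of HEK293T lysate (495 µg per sample, Tris/CHAPS/IGEPAL buffer with protease inhibitors) with fragment at 200 µM or vehicle. Labelled DUBs were NeutrAvidin-enriched, digested with LysC and trypsin, and run by diaPASEF LC-MS/MS. The values, average log2 fragment/vehicle ratios by unpaired t-test, come from global-median-normalised Spectronaut label-free quantities. Proteins with ≥2 unique peptides were used.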

USP46 = USP46 (UniProt P62068)
Method in brief: as §1

USP47 = molecular target: T2, USP47 (UniProt Q96K76)
T2 sequence (whole entry): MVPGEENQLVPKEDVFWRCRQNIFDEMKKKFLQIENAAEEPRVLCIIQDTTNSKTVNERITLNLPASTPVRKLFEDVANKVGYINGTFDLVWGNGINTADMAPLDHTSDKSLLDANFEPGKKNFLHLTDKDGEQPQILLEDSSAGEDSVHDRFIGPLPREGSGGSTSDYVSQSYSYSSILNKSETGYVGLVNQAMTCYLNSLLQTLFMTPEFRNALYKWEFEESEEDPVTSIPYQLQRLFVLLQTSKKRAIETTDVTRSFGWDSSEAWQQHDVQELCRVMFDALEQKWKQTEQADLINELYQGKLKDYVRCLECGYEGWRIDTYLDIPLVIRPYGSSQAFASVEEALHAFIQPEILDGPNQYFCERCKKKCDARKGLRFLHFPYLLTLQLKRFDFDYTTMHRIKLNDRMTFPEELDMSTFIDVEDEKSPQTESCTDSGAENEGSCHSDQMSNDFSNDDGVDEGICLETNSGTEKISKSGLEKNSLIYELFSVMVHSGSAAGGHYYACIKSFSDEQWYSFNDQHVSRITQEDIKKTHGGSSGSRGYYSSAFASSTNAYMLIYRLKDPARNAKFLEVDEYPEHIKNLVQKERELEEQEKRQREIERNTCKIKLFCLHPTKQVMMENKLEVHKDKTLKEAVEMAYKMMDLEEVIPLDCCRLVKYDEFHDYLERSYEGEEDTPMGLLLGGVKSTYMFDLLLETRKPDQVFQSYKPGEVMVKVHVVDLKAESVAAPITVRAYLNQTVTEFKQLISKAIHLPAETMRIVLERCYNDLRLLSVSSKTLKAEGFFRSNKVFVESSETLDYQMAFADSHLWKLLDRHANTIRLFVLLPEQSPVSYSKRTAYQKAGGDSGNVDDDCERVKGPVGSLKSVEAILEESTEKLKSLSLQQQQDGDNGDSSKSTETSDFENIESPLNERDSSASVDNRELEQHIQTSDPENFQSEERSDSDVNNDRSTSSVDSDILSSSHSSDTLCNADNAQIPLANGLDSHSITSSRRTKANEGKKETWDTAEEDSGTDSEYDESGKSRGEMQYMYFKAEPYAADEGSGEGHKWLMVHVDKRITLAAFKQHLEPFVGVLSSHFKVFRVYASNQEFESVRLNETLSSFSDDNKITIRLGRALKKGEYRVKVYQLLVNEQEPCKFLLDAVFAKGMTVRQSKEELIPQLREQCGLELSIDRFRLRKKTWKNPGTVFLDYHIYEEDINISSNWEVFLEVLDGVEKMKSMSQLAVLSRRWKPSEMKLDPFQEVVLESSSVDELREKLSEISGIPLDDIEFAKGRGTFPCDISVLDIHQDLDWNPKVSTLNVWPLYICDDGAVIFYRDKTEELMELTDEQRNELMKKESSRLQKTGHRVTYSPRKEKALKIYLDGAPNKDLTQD
Method in brief: as §1

USP48 = molecular target: T3, USP48 (UniProt Q86UV5)
T3 sequence (whole entry): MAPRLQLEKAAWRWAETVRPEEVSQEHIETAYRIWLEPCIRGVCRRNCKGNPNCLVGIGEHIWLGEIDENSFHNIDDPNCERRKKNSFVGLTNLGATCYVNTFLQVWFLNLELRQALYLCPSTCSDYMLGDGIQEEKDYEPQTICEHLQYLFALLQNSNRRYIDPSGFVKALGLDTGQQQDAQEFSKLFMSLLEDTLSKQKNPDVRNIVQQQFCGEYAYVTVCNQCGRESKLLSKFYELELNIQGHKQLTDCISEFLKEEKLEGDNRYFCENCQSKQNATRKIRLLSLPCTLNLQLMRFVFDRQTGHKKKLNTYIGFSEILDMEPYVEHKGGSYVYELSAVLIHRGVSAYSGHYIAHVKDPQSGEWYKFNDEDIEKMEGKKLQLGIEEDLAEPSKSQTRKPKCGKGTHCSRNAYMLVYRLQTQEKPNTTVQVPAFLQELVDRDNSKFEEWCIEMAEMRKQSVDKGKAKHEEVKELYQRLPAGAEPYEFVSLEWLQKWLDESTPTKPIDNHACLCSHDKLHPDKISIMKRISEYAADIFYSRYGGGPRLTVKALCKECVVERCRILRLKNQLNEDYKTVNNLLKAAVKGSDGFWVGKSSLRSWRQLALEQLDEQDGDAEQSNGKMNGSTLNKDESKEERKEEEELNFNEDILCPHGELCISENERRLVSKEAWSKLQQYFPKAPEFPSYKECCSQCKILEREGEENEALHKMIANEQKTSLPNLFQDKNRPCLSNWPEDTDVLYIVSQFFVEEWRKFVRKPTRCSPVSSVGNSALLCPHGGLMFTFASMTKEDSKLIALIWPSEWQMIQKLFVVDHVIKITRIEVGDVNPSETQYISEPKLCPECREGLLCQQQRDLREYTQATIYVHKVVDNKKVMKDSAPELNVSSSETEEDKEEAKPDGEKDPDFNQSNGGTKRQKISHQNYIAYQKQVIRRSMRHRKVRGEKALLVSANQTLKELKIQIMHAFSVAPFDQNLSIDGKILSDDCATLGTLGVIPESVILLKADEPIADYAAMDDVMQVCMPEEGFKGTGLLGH
Method in brief: as §1

USP5 = molecular target: T4, USP5 (UniProt P45974)
T4 sequence (whole entry): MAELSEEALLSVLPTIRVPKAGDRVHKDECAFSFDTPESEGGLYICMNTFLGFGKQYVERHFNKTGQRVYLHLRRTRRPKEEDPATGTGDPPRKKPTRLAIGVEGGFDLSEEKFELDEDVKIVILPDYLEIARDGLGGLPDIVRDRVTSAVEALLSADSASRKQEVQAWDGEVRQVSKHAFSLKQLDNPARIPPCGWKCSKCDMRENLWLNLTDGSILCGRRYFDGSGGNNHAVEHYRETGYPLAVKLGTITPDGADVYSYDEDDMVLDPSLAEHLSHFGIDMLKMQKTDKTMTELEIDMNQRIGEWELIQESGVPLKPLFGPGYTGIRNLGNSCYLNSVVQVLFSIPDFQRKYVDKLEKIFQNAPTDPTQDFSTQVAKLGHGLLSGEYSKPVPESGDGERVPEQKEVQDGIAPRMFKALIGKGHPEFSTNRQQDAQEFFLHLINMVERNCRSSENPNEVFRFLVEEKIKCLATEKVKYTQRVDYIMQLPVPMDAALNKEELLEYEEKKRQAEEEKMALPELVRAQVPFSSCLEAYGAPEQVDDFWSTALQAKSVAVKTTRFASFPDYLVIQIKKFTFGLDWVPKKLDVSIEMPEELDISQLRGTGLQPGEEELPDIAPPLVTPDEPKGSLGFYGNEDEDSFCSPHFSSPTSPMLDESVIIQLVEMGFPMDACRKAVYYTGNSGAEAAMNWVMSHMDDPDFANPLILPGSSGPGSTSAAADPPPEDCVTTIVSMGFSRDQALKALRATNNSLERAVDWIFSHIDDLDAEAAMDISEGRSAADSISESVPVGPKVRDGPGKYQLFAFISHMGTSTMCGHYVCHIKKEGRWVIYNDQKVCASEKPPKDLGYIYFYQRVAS
Method in brief: as §1

USP54 = USP54 (UniProt Q70EL1)
Method in brief: as §1

USP7 = USP7 (UniProt Q93009)
Method in brief: as §1

USP8 = molecular target: T5, USP8 (UniProt P40818)
T5 sequence (whole entry): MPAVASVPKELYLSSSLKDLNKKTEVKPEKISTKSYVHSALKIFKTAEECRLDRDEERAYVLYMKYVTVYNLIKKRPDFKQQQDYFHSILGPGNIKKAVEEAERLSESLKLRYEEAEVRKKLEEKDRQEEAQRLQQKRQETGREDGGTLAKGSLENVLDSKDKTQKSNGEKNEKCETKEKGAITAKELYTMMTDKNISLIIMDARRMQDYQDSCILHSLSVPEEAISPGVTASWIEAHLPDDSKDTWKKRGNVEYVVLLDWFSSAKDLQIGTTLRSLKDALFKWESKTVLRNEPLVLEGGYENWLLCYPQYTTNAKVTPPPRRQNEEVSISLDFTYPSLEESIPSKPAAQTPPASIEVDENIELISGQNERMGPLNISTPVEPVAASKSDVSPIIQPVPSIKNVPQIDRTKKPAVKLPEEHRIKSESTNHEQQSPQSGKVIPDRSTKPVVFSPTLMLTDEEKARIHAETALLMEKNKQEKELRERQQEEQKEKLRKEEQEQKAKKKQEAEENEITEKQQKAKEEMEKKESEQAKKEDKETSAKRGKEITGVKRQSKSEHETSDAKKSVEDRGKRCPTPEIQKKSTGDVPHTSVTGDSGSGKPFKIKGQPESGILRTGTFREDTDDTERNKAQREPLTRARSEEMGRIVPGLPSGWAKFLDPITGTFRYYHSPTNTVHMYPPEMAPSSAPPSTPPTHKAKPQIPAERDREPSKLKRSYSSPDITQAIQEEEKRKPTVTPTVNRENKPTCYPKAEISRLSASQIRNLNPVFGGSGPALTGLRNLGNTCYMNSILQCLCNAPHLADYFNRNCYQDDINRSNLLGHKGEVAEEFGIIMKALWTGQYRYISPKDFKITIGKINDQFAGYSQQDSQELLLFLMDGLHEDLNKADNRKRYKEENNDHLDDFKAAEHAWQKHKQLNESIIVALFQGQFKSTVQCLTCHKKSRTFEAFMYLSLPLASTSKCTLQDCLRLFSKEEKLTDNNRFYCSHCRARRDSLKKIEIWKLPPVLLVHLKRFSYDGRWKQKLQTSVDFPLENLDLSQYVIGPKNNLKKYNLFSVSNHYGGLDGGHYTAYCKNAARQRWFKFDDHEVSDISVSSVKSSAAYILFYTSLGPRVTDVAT
Method in brief: as §1

USP9X = USP9X (UniProt Q93008)
Method in brief: as §1

UniProt O00487 = molecular target: UniProt O00487
Method in brief: as §1

Measured: log2 ratio of Biotin-Ahx-Ub-VS probe labelling

Chain of USP9X (Q93008 whole entry): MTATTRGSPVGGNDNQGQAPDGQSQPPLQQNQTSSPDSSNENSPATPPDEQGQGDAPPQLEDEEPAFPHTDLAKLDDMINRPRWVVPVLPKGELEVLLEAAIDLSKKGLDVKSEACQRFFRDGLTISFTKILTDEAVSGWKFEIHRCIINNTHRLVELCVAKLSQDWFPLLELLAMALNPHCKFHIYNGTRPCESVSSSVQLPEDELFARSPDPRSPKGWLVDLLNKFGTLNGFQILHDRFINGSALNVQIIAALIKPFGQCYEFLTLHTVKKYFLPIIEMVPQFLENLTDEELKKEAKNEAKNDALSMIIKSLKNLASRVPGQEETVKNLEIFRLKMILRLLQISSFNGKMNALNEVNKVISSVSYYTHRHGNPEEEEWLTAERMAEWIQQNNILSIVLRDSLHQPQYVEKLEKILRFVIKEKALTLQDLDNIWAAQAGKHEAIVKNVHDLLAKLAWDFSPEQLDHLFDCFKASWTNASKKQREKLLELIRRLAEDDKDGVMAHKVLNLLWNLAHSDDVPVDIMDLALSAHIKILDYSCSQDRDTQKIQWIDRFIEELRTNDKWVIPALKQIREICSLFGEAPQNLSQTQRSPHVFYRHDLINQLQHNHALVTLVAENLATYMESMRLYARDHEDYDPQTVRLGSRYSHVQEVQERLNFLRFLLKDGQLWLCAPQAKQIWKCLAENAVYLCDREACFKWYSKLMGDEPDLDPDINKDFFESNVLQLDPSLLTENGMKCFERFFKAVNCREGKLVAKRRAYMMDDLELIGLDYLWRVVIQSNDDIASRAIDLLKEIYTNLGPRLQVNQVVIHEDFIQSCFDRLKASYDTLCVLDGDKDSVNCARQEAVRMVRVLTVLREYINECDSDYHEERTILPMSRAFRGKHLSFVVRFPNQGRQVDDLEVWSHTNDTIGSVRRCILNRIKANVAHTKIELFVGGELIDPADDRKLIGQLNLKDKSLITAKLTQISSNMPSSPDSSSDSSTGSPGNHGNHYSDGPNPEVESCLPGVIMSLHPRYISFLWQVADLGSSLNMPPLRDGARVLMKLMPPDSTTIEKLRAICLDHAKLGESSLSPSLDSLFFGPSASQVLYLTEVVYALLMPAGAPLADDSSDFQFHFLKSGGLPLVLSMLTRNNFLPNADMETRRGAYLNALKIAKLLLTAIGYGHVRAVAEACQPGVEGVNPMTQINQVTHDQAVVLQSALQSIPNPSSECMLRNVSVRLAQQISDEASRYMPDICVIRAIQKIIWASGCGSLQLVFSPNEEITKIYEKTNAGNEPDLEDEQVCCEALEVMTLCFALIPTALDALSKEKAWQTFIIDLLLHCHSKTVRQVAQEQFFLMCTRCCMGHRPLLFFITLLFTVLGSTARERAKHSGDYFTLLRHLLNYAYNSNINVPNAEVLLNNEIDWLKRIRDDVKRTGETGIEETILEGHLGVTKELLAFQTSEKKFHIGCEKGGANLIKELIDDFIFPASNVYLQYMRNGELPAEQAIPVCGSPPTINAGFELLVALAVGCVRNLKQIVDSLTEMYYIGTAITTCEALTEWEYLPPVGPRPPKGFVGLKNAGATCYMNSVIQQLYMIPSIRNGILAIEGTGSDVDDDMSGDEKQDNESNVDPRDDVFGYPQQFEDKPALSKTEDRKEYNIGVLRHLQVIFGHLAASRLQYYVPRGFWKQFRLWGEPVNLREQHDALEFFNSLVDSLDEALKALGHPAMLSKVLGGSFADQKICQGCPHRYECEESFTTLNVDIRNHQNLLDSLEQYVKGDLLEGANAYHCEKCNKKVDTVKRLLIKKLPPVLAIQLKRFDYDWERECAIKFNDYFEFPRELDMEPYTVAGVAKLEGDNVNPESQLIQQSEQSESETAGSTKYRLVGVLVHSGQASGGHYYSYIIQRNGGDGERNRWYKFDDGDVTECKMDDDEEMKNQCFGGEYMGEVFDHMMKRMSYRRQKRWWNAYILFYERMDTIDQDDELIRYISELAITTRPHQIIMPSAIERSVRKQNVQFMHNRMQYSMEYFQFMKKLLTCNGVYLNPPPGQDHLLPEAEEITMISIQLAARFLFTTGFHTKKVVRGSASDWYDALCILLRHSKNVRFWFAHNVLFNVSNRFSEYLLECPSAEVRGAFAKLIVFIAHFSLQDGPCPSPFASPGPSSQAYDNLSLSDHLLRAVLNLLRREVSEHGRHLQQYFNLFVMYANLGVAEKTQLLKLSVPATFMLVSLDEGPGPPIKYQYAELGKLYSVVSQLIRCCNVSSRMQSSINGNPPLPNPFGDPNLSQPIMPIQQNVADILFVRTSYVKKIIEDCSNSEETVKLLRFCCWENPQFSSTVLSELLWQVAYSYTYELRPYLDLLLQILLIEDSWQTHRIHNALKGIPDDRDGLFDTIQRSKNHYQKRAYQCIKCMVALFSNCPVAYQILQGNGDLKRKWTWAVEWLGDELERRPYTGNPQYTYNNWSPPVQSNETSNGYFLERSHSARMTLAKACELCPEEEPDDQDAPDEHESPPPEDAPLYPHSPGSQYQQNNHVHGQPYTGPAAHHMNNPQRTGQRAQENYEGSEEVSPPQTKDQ
Chain of USP7 (Q93009 whole entry, looked up): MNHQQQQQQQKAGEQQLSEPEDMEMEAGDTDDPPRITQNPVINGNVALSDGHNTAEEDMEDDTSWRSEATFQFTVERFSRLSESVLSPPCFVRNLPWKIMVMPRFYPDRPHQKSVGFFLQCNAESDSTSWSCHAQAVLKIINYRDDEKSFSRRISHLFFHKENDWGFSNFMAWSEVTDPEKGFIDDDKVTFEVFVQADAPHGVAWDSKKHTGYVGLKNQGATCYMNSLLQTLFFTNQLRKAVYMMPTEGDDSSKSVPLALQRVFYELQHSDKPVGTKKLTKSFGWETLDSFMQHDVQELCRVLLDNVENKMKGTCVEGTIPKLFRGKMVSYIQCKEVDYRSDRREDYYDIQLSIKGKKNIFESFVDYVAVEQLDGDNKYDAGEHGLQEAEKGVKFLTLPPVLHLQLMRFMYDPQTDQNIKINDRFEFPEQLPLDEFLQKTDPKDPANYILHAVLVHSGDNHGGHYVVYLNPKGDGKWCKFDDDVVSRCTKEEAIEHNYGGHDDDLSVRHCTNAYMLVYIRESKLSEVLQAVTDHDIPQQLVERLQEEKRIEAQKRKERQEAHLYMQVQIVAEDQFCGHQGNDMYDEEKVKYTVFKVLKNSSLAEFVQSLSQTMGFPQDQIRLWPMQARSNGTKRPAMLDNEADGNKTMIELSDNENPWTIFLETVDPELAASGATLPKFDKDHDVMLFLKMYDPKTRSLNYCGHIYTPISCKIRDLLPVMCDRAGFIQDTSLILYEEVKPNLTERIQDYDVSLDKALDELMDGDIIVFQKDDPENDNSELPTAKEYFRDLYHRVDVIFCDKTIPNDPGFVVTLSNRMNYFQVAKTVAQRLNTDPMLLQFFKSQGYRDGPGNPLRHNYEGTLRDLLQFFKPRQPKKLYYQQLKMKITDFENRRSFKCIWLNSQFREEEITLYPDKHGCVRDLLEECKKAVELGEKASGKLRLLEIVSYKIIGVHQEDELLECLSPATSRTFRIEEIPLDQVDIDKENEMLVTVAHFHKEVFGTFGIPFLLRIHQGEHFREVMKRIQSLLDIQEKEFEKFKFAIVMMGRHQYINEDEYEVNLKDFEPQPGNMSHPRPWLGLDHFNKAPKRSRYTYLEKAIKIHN
Chain of USP46 (P62068 whole entry): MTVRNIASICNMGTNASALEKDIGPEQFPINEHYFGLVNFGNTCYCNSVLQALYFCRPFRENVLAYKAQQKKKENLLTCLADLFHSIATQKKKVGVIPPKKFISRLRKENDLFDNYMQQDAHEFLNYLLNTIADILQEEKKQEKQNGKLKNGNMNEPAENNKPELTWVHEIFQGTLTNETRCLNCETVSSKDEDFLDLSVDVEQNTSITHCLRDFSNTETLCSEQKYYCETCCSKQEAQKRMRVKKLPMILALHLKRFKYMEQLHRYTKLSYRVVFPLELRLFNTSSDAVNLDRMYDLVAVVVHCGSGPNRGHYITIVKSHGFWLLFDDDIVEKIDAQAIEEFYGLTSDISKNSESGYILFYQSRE
Chain of UniProt O00487 (O00487 whole entry): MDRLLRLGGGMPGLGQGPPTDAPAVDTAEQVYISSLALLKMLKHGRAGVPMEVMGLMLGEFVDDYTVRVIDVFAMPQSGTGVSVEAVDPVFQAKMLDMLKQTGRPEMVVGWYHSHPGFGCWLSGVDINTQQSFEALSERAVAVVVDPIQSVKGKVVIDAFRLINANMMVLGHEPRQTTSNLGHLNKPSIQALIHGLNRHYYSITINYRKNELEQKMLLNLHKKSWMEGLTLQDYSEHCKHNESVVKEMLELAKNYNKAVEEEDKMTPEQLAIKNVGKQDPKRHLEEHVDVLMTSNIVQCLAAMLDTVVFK

CNC(=O)C1CCN(C(=O)CCl)CC1
inactive: USP42 0.308 | USP46 0.0795 | USP47 0.356 | USP48 -0.0361 | USP5 -0.203 | USP54 0.32 | USP7 -0.171 | USP8 -0.00406 | USP9X -0.107 | UniProt O00487 0.144
